34 molecules from ChEMBL document CHEMBL3433997, “St. Jude Leishmania screening dataset” (2016) can be followed below.

Assay type in all cases: functional
Experiment [1] has as its target Solute carrier family 2, facilitated glucose transporter member 1 (Homo sapiens) (UniProt P11166). The experiment in a line: ST_JUDE_LEISH: Cytotoxicity at 2uM final concentration against transgenic Leishmania Mexicana promastigotes LmGLUT1 that are glucose transport deficient and complemented with the human glucose transporter GLUT1. Activity is measured by DNA content using SYBR green in vitro.

Experiment [2] deals with Hexose transporter 1 (Plasmodium falciparum) (UniProt O97467). The experiment in a line: ST_JUDE_LEISH: Cytotoxicity at 2uM final concentration against transgenic Leishmania Mexicana promastigotes LmPfHT that are glucose transport deficient and complemented with the Plasmodium falciparum hexose transporter. Activity is measured by DNA content using SYBR green in vitro.
For experiment [3], the target named is Glucose transporter (Leishmania mexicana) (UniProt O61059). The experiment in a line: ST_JUDE_LEISH: Cytotoxicity at 2uM final concentration against transgenic Leishmania Mexicana promastigotes LmGT2 that are glucose transport deficient and complemented with the L. Mexicana glucose transporter 2. Activity is measured by DNA content using SYBR green in vitro.

Sequence of Solute carrier family 2, facilitated glucose transporter member 1 (Homo sapiens) (P11166 whole entry): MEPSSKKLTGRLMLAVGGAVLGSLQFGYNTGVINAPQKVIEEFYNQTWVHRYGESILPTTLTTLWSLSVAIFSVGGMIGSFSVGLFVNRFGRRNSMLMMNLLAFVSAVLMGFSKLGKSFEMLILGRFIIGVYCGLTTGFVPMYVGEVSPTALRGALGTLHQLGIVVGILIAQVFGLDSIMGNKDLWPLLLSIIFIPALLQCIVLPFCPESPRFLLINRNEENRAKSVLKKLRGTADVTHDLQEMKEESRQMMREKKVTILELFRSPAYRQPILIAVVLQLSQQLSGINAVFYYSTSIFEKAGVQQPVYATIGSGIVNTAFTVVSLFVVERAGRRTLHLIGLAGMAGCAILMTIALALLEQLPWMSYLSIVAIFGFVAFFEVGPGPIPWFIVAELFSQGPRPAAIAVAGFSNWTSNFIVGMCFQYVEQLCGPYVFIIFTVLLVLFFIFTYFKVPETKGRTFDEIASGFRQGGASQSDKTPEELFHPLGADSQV

As a reminder, the inhibition is the change of the read-out against control, counted positive when it falls. Regarding `CN1CCC(C(=O)Nc2ccc(-c3cccc(-c4nc5cc(C(F)(F)F)ccc5[nH]4)c3)cc2)CC1`, the inhibition in experiment [1] was 0.78%; in experiment [2], 2.62%; in experiment [3], 2.31%.

For `C=CCOc1cccc2c1CCN(CCN1CCC(NC(=O)c3ccc(-c4ccc(Cl)cc4)cc3)CC1)C2`, the figures for the inhibition in experiment [1], in experiment [2] and in experiment [3] were 17.2%, 11.3% and 9.23%, respectively.

As to `Fc1ccc2[nH]c(-c3cccc(-c4cccc(CNCCN5CCNCC5)c4)c3)nc2c1`, the inhibition is 2.5% in experiment [1], 2.3% in experiment [2] and 0.88% in experiment [3].

As to `CCc1cn2c3c(cc(C(=O)N[C@@H](Cc4cccc(F)c4)[C@H](O)CNC4CC4)cc13)N(C)S(=O)(=O)CC2`, the figures for the inhibition in experiment [1], in experiment [2] and in experiment [3] were 2.18%, 3.5% and 4.48%, respectively.

For `CN1CCN(CCCN(Cc2csc(-c3ccc(CNCc4ccccc4)cc3)n2)S(=O)(=O)c2ccccc2Cl)CC1`, the inhibition in experiment [1] stood at 1.75%; in experiment [2], 0.37%; in experiment [3], 2.9%.

For `CSc1nc2nc(C)c(Cc3cccc(C(F)(F)F)c3)c(C)n2n1`, the inhibition was 0.17% in experiment [1], 0% in experiment [2] and -1.61% in experiment [3].

On to `NC(=O)c1sc(-n2cnc3ccc(C(=O)NCCN4CCOCC4)cc32)cc1OCc1ccccc1C(F)(F)F`, for which the inhibition was 0.72% in experiment [1], -0.6% in experiment [2] and -0.32% in experiment [3].

Consider `CCOc1ccc(-c2nonc2NC(=O)c2ccco2)cc1OCC`, for which the inhibition was 1.01% in experiment [1], -0.52% in experiment [2] and 0.72% in experiment [3].

As to `Cn1c(NC(=O)CCCCCNC(=O)c2ccc(O)c(-c3ccc(Cl)c(Cl)c3)c2)nc2ccccc21`, the inhibition is 1.81% in experiment [1], 1.73% in experiment [2] and 2% in experiment [3].

For `Oc1cccc(/C=N/Nc2ccnc3cc(Cl)ccc23)c1`, the figures for the inhibition in experiment [1], in experiment [2] and in experiment [3] were 4.49%, 0.91% and 3.14%, respectively.

`C[C@H](NC(=O)c1c(CN2CCC(NC(=O)CC(C)(C)C)CC2)c(-c2cccs2)nc2ccccc12)C1CCCCC1`: the inhibition in experiment [1] is 2.07%; in experiment [2], 1.16%; in experiment [3] it was 0.4%.

As to `CS(=O)(=O)NCCCNCc1cccc(-c2ccc(-c3nc4cc(C(F)(F)F)ccc4[nH]3)cc2)c1`, the inhibition in experiment [1] is 7.6%; in experiment [2], 3.88%; in experiment [3], 0.95%.

`O=C(c1cccc(COc2ccc3c(c2)CCN(C2CCCC2)CC3)c1)N1CCN(c2ccncc2)CC1`: the values for the inhibition in experiment [1], in experiment [2] and in experiment [3] were 8.85%, 5.59% and 7.88%, respectively.

Regarding `CCN(CC)CCN1C(=O)c2oc3ccc(Cl)cc3c(=O)c2C1c1ccc(SC)cc1` (configuration not stated), the results for the inhibition in experiment [1], in experiment [2] and in experiment [3] were -3.16%, -2.27% and 8.97%, respectively.

Regarding `OCCN1CCN(Cc2ccc(-c3cccc(-c4nc5cc(C(F)(F)F)ccc5[nH]4)c3)cc2)CC1`, the inhibition in experiment [1] came out at 7.65%; in experiment [2], 7.08%; in experiment [3], 7.33%.

Take `Cc1ccc(Cn2cnc3cc(C(=O)Nc4ccc(-c5cccc(CN(C)C)c5)cc4)ccc3c2=O)o1`: the inhibition was 75.5% in experiment [1], 59% in experiment [2] and 51.1% in experiment [3].

`CO/C(=C\C=C\c1cc2cc(Cl)c(Cl)cc2[nH]1)C(=O)NCCCN1CCN(c2cccc(OC)c2)CC1`: the results for the inhibition in experiment [1], in experiment [2] and in experiment [3] were 8.59%, 8.04% and 9.1%, respectively.

Turning to `CCOCCCNc1ncc(-c2ccsc2)c(-c2nc(C)cs2)n1`, the values for the inhibition in experiment [1], in experiment [2] and in experiment [3] were 8%, 6.73% and 7.32%, respectively.

For the molecule `COc1ccc(C(=O)Nc2ccc(-c3ccc([N+](=O)[O-])cc3)cc2)cc1CCCN(C)C`, the inhibition in experiment [1] amounted to 2.83%; in experiment [2], 3.93%; in experiment [3] it was 2.45%.

For the molecule `O=C(NCc1cccc(F)c1)Nc1ccc(-c2cccc(-c3nc4ccccc4[nH]3)c2)cc1`, the values for the inhibition in experiment [1], in experiment [2] and in experiment [3] were 2.57%, 4.32% and -0.32%, respectively.

Turning to `COc1ccc(OC(C)CNC(=O)c2cc([N+](=O)[O-])ccc2-c2ccc(OC)cc2)cc1` (configuration not stated), the results for the inhibition in experiment [1], in experiment [2] and in experiment [3] were 0.03%, -1.79% and -4.55%, respectively.

Regarding `O=C(Nc1ccc(-c2nc3cc4ccccc4cc3[nH]2)cc1)c1cccc(Br)c1`, the inhibition worked out at 3.09% in experiment [1], 1.07% in experiment [2] and 5.72% in experiment [3].

With `CCn1c(-c2nc(-c3ccnc(N4CCN(C)CC4)c3)cnc2N)nc2cc(S(C)(=O)=O)ccc21`, the inhibition in experiment [1] was determined as 36.5%; in experiment [2], 45.3%; in experiment [3], 20.7%.

In the case of `Cc1n[nH]c2ccc(-c3cc(OC[C@@H](N)Cc4ccccc4)cnc3-c3ccccc3OCc3cccc(F)c3)cc12`, the inhibition in experiment [1] was 9.75%; in experiment [2] it was 1.05%; in experiment [3], -0.42%.

Regarding `O=C(Nc1cc(C(F)(F)F)cc(C(F)(F)F)c1)NC(CCCN1CCC2(CC1)OCc1ccccc12)c1ccc(Cl)c(Cl)c1` (configuration not stated), the inhibition in experiment [1] was 3%; in experiment [2], 5.93%; in experiment [3], -0.66%.

For the molecule `Cc1cccc(CN2CCCN(Cc3ccc(C(=O)Nc4ccc(C)c(F)c4)cc3)CC2)c1`, the inhibition in experiment [1] came to 1.23%; in experiment [2] it was 4.06%; in experiment [3] it was 2.11%.

On to `CCOC(=O)c1ccc(NC(=O)Nc2ccc(-c3ccc(-c4nc5cc(C(F)(F)F)ccc5[nH]4)cc3)cc2)cc1`, for which the figures for the inhibition in experiment [1], in experiment [2] and in experiment [3] were -1.59%, -0.19% and 1.54%, respectively.

Turning to `O=C(Nc1cccc(CN2CCCN(Cc3ccc(O)cc3)CC2)c1)c1ccc2ccccc2c1`, the inhibition came to 4.27% in experiment [1], 4.08% in experiment [2] and 3.93% in experiment [3].

For the molecule `Cc1ccc(O)cc1C[C@@H]1C(=O)CC[C@@]2(C)[C@H]1CC[C@]2(C)O`, the inhibition in experiment [1] was -1.27%; in experiment [2], 1%; in experiment [3], 2.57%.

As for `CC(C)(CNCc1ccc(OC(F)(F)F)cc1)c1nc(-c2ccc(Cl)c(O)c2)c(-c2ccncc2)[nH]1`, the inhibition was -0.48% in experiment [1], 0.11% in experiment [2] and 6.94% in experiment [3].

As for `CC(C)(C)OC(=O)N[C@@H](Cc1ccccc1)C(=O)Nc1cccc(-c2cccc(NC(=O)[C@H](Cc3ccccc3)NC(=O)OC(C)(C)C)c2)c1`, the inhibition in experiment [1] was 0.62%; in experiment [2], 0.21%; in experiment [3] it was 0.33%.

For the molecule `CN(C)CCn1c(=N)n(CC(O)c2ccc(Cl)c(Cl)c2)c2ccccc21` (configuration not stated), the inhibition in experiment [1] amounted to 6.31%; in experiment [2], 4.53%; in experiment [3], 5.49%.

As for `O=C(CCCCCNC(=O)c1ccc(O)c(-c2ccc(Cl)c(Cl)c2)c1)NCc1cccc2ccccc12`, the inhibition amounted to 2.63% in experiment [1], 2.12% in experiment [2] and 3.98% in experiment [3].

Turning to `Nc1c2ccccc2nc2ccc(-c3ccccc3)cc12`, the inhibition worked out at 18.4% in experiment [1], 14.6% in experiment [2] and 13.1% in experiment [3].
